# PMC7862700, “An all-to-all approach to the identification of sequence-specific readers for epigenetic DNA modifications on cytosine”
# How the values were obtained:
# Experiment in all cases: DAPPL (digital affinity profiling via proximity ligation, sequencing); 10 mM Tris-HCl pH 7.5, 50 mM NaCl, 1 mM DTT, 4% glycerol, room temperature, 30 min; GST-TFs on glutathione beads, 16-mer random dsDNA library, 0.1% formaldehyde crosslink after washing; high values mean tight binding
# [1] = target: T1, FLI1 (Homo sapiens, UniProt Q01543 1-452); conditions: protein: recombinant; tags: N-terminal GST; dsDNA, one strand shown
# T1 sequence: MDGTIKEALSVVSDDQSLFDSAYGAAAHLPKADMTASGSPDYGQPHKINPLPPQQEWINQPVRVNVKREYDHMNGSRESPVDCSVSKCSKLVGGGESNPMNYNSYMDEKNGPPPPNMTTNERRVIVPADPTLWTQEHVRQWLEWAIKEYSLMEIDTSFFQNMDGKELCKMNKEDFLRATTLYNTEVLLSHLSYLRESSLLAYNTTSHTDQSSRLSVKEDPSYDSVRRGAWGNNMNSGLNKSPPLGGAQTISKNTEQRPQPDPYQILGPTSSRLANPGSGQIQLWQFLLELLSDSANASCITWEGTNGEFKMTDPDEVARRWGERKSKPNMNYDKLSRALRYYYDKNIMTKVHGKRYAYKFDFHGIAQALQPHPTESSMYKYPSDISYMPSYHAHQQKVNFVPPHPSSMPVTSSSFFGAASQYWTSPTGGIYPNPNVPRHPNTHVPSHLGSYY
# Summary of the method: (§1)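 Human transcription factors fused to GST were expressed in yeast, captured on glutathione beads, given DNA barcodes and pooled with a GST-only negative control. Pools were incubated with 200 nmole of a 16-mer random double-stranded DNA library in Tris/NaCl/DTT/glycerol buffer at room temperature for 30 min. They were then washed, crosslinked with 0.1% formaldehyde, proximity-ligated (BsaI/T4 ligase, 1 h, 37 °C), PCR-amplified and sequenced on an Illumina NextSeq500. Binding signal is each 6-mer's read frequency for a factor divided by its frequency for the GST control.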
# [2] = target: T2, ELK1 (Homo sapiens, UniProt P19419 1-428); conditions: protein: recombinant; tags: N-terminal GST; dsDNA, one strand shown
# T2 sequence: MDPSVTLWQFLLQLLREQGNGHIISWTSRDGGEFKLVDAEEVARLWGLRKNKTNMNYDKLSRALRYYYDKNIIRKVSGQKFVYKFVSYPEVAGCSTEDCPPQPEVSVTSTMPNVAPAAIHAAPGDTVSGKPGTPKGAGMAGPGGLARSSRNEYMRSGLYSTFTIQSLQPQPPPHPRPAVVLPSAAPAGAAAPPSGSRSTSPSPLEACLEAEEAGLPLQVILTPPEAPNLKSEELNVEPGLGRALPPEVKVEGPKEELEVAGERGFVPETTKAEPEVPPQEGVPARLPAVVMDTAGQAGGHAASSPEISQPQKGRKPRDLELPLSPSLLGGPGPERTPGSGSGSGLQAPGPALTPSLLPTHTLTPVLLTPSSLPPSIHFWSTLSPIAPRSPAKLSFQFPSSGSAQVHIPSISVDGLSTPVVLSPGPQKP
# Summary of the method: as §1
# [3] = target: T3, GABPA (Homo sapiens, UniProt Q06546 1-454); conditions: protein: recombinant; tags: N-terminal GST; dsDNA, one strand shown
# T3 sequence: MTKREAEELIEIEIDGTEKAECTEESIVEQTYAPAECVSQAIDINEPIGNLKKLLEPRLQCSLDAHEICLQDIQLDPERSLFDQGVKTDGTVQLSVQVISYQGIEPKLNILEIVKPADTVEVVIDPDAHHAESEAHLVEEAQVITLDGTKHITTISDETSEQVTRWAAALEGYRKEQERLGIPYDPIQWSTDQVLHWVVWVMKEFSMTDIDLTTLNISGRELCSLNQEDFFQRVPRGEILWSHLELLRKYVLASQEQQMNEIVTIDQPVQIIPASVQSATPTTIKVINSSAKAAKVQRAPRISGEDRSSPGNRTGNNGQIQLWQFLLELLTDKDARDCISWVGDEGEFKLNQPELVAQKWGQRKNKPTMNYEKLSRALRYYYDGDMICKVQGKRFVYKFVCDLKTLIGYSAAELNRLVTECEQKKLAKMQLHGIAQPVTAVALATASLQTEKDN
# Summary of the method: as §1
# [4] = target: T4, ERG (Homo sapiens, UniProt P11308 1-479); conditions: protein: recombinant; tags: N-terminal GST; dsDNA, one strand shown
# T4 sequence: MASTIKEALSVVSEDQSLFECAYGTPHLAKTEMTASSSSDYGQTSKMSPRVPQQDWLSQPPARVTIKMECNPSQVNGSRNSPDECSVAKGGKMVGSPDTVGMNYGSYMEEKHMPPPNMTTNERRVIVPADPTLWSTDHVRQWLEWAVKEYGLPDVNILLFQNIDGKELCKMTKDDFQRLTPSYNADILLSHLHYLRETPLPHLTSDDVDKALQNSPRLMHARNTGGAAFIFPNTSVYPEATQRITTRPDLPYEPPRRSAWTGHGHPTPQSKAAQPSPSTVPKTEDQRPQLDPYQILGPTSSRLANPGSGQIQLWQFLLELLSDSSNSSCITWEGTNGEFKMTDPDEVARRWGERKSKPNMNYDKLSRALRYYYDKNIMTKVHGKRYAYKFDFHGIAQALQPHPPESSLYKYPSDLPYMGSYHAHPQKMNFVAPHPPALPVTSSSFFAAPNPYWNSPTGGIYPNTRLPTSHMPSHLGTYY
# Summary of the method: as §1
# [5] = target: ELF1 (Homo sapiens, UniProt P32519 1-619); conditions: protein: recombinant; tags: N-terminal GST; dsDNA, one strand shown
# Summary of the method: as §1
# [6] = target: T5, EHF (Homo sapiens, UniProt Q9NZC4 1-300); conditions: protein: recombinant; tags: N-terminal GST; dsDNA, one strand shown
# T5 sequence: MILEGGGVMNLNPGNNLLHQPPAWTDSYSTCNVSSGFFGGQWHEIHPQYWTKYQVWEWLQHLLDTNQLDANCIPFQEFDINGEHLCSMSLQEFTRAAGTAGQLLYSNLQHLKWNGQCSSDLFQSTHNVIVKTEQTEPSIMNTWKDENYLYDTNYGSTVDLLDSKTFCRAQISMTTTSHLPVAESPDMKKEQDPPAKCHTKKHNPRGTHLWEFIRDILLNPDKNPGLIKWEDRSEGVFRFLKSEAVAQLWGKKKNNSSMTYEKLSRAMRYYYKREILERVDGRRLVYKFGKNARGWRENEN
# Summary of the method: as §1
# [7] = target: SPI1 (Homo sapiens, UniProt P17947 1-270); conditions: protein: recombinant; tags: N-terminal GST; dsDNA, one strand shown
# Summary of the method: as §1
# [8] = target: SPIB (Homo sapiens, UniProt Q01892 1-262); conditions: protein: recombinant; tags: N-terminal GST; dsDNA, one strand shown
# Summary of the method: as §1
# [9] = target: T6, ELK3 (Homo sapiens, UniProt P41970 1-407); conditions: protein: recombinant; tags: N-terminal GST; dsDNA, one strand shown
# T6 sequence: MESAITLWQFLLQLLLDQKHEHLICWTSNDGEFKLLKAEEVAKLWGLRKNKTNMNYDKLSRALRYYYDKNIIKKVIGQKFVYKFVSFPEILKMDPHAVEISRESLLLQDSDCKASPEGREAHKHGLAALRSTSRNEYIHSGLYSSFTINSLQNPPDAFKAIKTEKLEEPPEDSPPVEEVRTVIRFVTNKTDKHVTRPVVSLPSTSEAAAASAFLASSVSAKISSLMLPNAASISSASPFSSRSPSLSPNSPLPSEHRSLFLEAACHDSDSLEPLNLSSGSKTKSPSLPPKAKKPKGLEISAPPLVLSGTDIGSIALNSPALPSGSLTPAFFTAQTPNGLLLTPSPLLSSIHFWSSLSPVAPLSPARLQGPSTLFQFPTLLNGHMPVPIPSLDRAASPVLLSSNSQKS
# Summary of the method: as §1
# [10] = target: T7, FEV (Homo sapiens, UniProt Q99581 1-238); conditions: protein: recombinant; tags: N-terminal GST; dsDNA, one strand shown
# T7 sequence: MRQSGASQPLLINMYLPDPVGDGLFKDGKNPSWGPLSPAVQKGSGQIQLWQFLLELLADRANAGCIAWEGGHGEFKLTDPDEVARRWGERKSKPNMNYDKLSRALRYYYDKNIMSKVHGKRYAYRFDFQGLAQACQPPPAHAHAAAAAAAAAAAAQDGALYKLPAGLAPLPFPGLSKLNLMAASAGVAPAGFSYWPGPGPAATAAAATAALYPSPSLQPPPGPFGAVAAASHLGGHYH
# Summary of the method: as §1
# [11] = target: ETV5 (Homo sapiens, UniProt P41161 1-510); conditions: protein: recombinant; tags: N-terminal GST; dsDNA, one strand shown
# Summary of the method: as §1
# [12] = target: HSF1 (Homo sapiens, UniProt Q00613 1-529); conditions: protein: recombinant; tags: N-terminal GST; chain copies: 3; dsDNA, one strand shown
# Summary of the method: as §1
# [13] = target: T8, SPIC (Homo sapiens, UniProt Q8N5J4 1-248); conditions: protein: recombinant; tags: N-terminal GST; dsDNA, one strand shown
# T8 sequence: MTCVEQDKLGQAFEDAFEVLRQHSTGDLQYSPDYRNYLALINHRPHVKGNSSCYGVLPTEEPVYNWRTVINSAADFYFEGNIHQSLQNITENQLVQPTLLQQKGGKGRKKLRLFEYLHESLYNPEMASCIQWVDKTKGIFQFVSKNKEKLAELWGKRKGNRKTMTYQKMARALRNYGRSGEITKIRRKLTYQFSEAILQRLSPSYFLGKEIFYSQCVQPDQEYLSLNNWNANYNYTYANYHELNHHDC
# Summary of the method: as §1
# [14] = target: ELF4 (Homo sapiens, UniProt Q99607 1-663); conditions: protein: recombinant; tags: N-terminal GST; dsDNA, one strand shown
# Summary of the method: as §1
# [15] = target: T9, ELK4 (Homo sapiens, UniProt P28324-2 1-405); conditions: protein: recombinant; tags: N-terminal GST; dsDNA, one strand shown
# T9 sequence: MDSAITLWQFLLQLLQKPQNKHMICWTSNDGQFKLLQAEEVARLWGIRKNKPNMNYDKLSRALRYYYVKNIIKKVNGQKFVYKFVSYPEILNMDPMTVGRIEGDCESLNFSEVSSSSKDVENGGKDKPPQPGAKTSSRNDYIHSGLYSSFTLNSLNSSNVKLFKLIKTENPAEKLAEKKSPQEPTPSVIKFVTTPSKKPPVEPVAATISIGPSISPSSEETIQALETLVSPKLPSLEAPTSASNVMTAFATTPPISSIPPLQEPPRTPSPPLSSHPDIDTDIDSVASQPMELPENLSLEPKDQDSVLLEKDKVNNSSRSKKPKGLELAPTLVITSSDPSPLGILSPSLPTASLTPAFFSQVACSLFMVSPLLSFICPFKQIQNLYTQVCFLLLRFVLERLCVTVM
# Summary of the method: as §1
# [16] = target: T10, ETV2 (Homo sapiens, UniProt O00321 1-342); conditions: protein: recombinant; tags: N-terminal GST; dsDNA, one strand shown
# T10 sequence: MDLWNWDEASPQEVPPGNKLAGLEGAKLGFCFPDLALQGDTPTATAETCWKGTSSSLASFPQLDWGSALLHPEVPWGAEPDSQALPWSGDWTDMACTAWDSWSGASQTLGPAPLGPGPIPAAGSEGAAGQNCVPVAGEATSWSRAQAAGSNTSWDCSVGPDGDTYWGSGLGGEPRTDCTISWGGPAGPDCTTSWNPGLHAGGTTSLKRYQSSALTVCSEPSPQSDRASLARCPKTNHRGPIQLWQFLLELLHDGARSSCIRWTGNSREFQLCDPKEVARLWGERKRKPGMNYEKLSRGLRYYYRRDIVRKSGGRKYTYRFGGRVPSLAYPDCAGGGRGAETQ
# Summary of the method: as §1
# [17] = target: T11, ELF3 (Homo sapiens, UniProt P78545 1-371); conditions: protein: recombinant; tags: N-terminal GST; dsDNA, one strand shown
# T11 sequence: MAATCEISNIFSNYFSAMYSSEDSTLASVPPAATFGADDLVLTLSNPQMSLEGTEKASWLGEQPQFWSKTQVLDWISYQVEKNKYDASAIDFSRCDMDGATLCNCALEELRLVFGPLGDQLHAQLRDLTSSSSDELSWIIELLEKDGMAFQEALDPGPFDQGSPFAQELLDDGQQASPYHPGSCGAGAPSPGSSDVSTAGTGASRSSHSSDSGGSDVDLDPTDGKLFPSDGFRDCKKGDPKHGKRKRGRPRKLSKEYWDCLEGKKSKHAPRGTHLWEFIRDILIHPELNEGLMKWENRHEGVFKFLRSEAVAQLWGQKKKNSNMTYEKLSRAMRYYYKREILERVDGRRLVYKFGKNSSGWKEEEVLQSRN
# Summary of the method: as §1
# [18] = target: CRX (Homo sapiens, UniProt O43186 1-299); conditions: protein: recombinant; tags: N-terminal GST; dsDNA, one strand shown
# Summary of the method: as §1
# [19] = target: ETV1 (Homo sapiens, UniProt P50549 1-477); conditions: protein: recombinant; tags: N-terminal GST; dsDNA, one strand shown
# Summary of the method: as §1
# ELF4, sequence (Q99607 whole entry): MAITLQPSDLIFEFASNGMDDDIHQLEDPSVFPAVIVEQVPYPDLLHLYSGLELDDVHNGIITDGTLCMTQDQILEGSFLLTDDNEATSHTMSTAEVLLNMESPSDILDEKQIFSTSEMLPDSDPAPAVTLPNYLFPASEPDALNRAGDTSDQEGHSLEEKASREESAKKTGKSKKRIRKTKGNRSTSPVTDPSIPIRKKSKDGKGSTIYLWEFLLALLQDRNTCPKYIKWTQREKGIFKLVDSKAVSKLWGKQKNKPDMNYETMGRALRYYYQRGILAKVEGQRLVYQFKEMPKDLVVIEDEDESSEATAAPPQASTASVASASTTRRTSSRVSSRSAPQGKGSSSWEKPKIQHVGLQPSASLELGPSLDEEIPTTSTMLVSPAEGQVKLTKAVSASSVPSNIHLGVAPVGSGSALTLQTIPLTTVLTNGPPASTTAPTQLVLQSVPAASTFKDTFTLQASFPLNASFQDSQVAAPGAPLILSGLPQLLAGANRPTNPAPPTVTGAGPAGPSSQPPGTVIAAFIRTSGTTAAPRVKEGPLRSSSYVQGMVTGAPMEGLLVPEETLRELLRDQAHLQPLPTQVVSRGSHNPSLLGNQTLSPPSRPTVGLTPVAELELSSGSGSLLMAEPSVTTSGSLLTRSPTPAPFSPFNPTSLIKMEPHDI
# ELF1, sequence (P32519 whole entry): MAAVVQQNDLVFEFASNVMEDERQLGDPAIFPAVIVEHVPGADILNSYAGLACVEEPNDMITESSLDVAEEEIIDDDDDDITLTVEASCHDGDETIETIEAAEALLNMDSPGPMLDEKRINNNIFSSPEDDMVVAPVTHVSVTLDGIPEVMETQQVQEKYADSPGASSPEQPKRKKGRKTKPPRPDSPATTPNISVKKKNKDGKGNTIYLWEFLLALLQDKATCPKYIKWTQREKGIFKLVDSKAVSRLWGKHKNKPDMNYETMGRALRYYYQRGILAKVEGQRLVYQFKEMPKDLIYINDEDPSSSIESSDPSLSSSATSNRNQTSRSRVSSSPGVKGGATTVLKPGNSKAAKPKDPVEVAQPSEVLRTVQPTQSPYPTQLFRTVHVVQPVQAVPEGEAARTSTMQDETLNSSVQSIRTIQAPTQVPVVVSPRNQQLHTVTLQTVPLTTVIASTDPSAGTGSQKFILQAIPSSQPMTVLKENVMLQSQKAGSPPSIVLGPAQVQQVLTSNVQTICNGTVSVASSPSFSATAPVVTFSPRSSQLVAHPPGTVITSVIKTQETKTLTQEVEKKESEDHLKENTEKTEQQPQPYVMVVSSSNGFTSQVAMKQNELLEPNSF
# HSF1, sequence (Q00613 whole entry): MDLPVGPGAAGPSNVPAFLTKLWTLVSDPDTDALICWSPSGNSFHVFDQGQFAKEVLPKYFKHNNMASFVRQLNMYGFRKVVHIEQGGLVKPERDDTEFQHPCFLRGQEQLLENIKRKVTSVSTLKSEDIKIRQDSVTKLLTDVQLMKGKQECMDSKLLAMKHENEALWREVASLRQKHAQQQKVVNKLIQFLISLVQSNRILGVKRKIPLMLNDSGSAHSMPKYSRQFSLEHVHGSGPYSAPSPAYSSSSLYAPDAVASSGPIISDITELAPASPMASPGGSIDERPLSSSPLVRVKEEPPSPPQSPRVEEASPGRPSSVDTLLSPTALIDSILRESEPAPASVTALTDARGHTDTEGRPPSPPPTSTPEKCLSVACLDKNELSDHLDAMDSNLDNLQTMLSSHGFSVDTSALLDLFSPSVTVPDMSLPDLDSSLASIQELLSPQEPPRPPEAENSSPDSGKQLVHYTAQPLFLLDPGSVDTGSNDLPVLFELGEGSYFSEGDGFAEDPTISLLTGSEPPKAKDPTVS
# ETV1, sequence (P50549 whole entry): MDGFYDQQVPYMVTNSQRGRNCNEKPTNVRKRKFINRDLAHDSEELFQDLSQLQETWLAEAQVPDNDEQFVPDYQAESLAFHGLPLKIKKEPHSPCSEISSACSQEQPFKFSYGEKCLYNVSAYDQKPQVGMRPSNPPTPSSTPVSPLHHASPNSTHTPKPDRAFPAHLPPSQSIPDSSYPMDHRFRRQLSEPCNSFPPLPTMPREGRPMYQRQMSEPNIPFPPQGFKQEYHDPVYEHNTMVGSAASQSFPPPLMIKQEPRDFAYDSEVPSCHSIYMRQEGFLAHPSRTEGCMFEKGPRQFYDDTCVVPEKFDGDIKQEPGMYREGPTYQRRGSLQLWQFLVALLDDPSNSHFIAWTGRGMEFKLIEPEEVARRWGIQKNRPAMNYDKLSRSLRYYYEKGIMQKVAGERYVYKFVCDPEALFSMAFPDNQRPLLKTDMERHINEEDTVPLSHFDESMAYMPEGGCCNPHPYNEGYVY
# SPIB, sequence (Q01892 whole entry): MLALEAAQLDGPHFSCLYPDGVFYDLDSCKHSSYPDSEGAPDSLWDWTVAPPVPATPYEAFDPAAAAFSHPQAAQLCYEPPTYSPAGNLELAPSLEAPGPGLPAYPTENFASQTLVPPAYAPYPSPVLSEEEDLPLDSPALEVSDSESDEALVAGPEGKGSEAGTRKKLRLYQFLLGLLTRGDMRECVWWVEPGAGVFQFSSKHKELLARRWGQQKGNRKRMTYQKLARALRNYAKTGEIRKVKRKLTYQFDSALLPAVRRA
# CRX, sequence (O43186 whole entry): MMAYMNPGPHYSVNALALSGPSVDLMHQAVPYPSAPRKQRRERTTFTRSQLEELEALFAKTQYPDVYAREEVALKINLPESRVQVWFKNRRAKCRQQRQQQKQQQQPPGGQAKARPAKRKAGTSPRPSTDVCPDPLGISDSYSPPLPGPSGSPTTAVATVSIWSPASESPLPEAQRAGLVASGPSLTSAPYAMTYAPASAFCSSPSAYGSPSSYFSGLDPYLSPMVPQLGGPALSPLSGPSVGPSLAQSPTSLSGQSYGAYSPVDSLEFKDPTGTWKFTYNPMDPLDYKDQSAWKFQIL
# ETV5, sequence (P41161 whole entry): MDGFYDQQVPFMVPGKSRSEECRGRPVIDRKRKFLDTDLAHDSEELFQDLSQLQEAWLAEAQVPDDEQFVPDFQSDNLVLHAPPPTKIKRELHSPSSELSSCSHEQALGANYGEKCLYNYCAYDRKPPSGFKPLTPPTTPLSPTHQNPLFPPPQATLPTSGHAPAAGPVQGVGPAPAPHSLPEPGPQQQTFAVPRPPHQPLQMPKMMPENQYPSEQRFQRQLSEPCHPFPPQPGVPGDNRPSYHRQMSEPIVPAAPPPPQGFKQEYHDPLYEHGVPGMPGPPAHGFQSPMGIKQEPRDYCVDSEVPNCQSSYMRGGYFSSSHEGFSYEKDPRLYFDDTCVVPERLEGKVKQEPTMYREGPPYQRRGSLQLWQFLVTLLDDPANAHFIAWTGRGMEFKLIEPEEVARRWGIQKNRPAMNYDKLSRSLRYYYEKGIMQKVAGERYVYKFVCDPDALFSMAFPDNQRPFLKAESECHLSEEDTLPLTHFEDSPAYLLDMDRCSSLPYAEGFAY
sequence,measurement,setting,value
TGCTTT,binding signal,[1],"1.13 fold enrichment (6-mer frequency, TF over GST control)"
same,binding signal,[2],"1.12 fold enrichment (6-mer frequency, TF over GST control)"
same,binding signal,[3],"1.12 fold enrichment (6-mer frequency, TF over GST control)"
same,binding signal,[4],"1.02 fold enrichment (6-mer frequency, TF over GST control)"
same,binding signal,[5],"1.1 fold enrichment (6-mer frequency, TF over GST control)"
same,binding signal,[6],"1.04 fold enrichment (6-mer frequency, TF over GST control)"
same,binding signal,[7],"1.14 fold enrichment (6-mer frequency, TF over GST control)"
same,binding signal,[8],"1.08 fold enrichment (6-mer frequency, TF over GST control)"
same,binding signal,[9],"1.1 fold enrichment (6-mer frequency, TF over GST control)"
same,binding signal,[10],"1.05 fold enrichment (6-mer frequency, TF over GST control)"
same,binding signal,[11],"1.05 fold enrichment (6-mer frequency, TF over GST control)"
same,binding signal,[12],"1.05 fold enrichment (6-mer frequency, TF over GST control)"
same,binding signal,[13],"1.16 fold enrichment (6-mer frequency, TF over GST control)"
same,binding signal,[14],"1.14 fold enrichment (6-mer frequency, TF over GST control)"
same,binding signal,[15],"1.23 fold enrichment (6-mer frequency, TF over GST control)"
same,binding signal,[16],"1.12 fold enrichment (6-mer frequency, TF over GST control)"
same,binding signal,[17],"1.05 fold enrichment (6-mer frequency, TF over GST control)"
same,binding signal,[18],"1.09 fold enrichment (6-mer frequency, TF over GST control)"
same,binding signal,[19],"1.06 fold enrichment (6-mer frequency, TF over GST control)"
